In PubChem BioAssay (NCI):
The panel holds about 83,000 compounds, 20% with a hit somewhere; the sample as a whole holds those more often.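 In brief: 96-well plates, 48 h treatment, single concentration, percent growth endpoint.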 Calls of active or inactive are those of the source. Rule for the calls: active = growth percent below 10; inactive = the rest.

Tests used:
Assay in all cases: NCI-60 one-dose screen, 48 h (100 = growth as untreated, 0 = no growth, -100 = all killed)
Conditions in all cases: 10 µM unless noted
T-47D breast = tested on: T-47D breast
BT-549 breast = tested on: BT-549 breast
MDA-MB-435 melanoma = tested on: MDA-MB-435 melanoma
SW-620 colon = tested on: SW-620 colon
MCF7 breast = tested on: MCF7 breast
HCT-116 colon = tested on: HCT-116 colon
HCC-2998 colon = tested on: HCC-2998 colon
KM12 colon = tested on: KM12 colon

Measured: growth

CC1=NN(c2cccc(Cl)c2)C(=O)/C1=C\c1cn(-c2nc(N3CCOCC3)nc(N3CCOCC3)n2)c2ccccc12
inactive: T-47D breast 99.8% | BT-549 breast 103% | MDA-MB-435 melanoma 100% | SW-620 colon 110% | MCF7 breast 98.9% | HCT-116 colon 94.9% | HCC-2998 colon 104% | KM12 colon 107%

CC(O)CN(CCO)CCN(CCO)CC(C)O (configuration not stated)
inactive: T-47D breast 100% | BT-549 breast 105% | MDA-MB-435 melanoma 106% | SW-620 colon 105% | MCF7 breast 94.5% | HCT-116 colon 104% | HCC-2998 colon 109% | KM12 colon 108%

CCCC(=O)Nc1ccccc1C(=O)O
inactive: T-47D breast 117% | BT-549 breast 113% | MDA-MB-435 melanoma 101% | SW-620 colon 105% | MCF7 breast 90.7% | HCT-116 colon 103% | HCC-2998 colon 97.9% | KM12 colon 90.5%

O=C(Nc1ccc(Cl)c(Cl)c1)O/N=C\c1c(Cl)ccc([N+](=O)[O-])c1Cl
active: T-47D breast -46.8% | BT-549 breast -6.07% | MDA-MB-435 melanoma -31% | SW-620 colon -79.3% | MCF7 breast -62.9% | HCT-116 colon -83.5% | HCC-2998 colon -64.7% | KM12 colon -71.8%

O=C1C(Br)=CC2C1C1C3CCC3C2(Br)C12OCCO2 (configuration not stated)
inactive: BT-549 breast 45.6% | MDA-MB-435 melanoma 23.7% | SW-620 colon 17.3% | HCT-116 colon 16.1% | HCC-2998 colon 74.8% | KM12 colon 44.9%
active: T-47D breast 3.72% | MCF7 breast 2.12%

CCCCN(CCCC)CCCNc1c2c(nc3ccc(Cl)cc13)CCCC2
inactive: T-47D breast 95.7% | BT-549 breast 108% | MDA-MB-435 melanoma 103% | SW-620 colon 82.3% | MCF7 breast 89.6% | HCT-116 colon 57.6% | HCC-2998 colon 82.8% | KM12 colon 99.7%

OCCN1CCCN(CCCN2c3ccccc3Sc3ccc(C(F)(F)F)cc32)CC1
inactive: T-47D breast 60.7% | BT-549 breast 72.3% | SW-620 colon 67.7% | MCF7 breast 39.2% | HCT-116 colon 29.2% | KM12 colon 54.7%
active: MDA-MB-435 melanoma -29.2% | HCC-2998 colon -42.4%

CC(=N\N=C(N)N)/C(=N/N=C(N)N)c1ccccc1
inactive: T-47D breast 60.8% | BT-549 breast 88% | MDA-MB-435 melanoma 103% | SW-620 colon 86.3% | MCF7 breast 18.9% | HCT-116 colon 80.4% | HCC-2998 colon 73.8% | KM12 colon 70.4%

NC(N)=N/N=C/c1cccc(Br)c1
inactive: T-47D breast 86.8% | BT-549 breast 87% | MDA-MB-435 melanoma 105% | SW-620 colon 102% | MCF7 breast 90.5% | HCT-116 colon 92.5% | HCC-2998 colon 101% | KM12 colon 107%

Oc1ccc(CN(Cc2ccc(C(F)(F)F)cc2)Cc2ccc(O)c3ncccc23)c2cccnc12
inactive: T-47D breast 20.2% | BT-549 breast 32.9% | MDA-MB-435 melanoma 31.4% | SW-620 colon 18.1% | MCF7 breast 13.7% | HCT-116 colon 18% | HCC-2998 colon 34.1% | KM12 colon 18.8%

O=C1NCCN1/N=C/c1c(Cl)nc2n1CCS2
inactive: T-47D breast 119% | BT-549 breast 97.7% | MDA-MB-435 melanoma 112% | SW-620 colon 103% | MCF7 breast 106% | HCT-116 colon 93.5% | HCC-2998 colon 111% | KM12 colon 101%

CC([C@H]1CCC2C3CCC4C[C@@H](N)CC[C@]4(C)C3CC[C@@]21C)N(C)C (some centres not stated)
inactive: T-47D breast 55.9% | BT-549 breast 80.1% | SW-620 colon 40.2% | MCF7 breast 48.7% | HCT-116 colon 27.9% | HCC-2998 colon 80.1% | KM12 colon 51.3%
active: MDA-MB-435 melanoma 0%

CC(=O)c1nn(-c2ccc(C)cc2)cc1C(=O)c1cc2c(ccc3ccccc32)oc1=O
inactive: T-47D breast 75.2% | BT-549 breast 85.5% | MDA-MB-435 melanoma 99% | SW-620 colon 100% | MCF7 breast 87.5% | HCT-116 colon 89.4% | HCC-2998 colon 103% | KM12 colon 95.1%

COC(=O)[C@H](Cc1cn(C)cn1)NC(=O)[C@H](CC(=O)OCc1ccccc1)NC(=O)Nc1cc(C(F)(F)F)cc(C(F)(F)F)c1
active: T-47D breast -62.1% [100 µM] | BT-549 breast -96.6% [100 µM] | MDA-MB-435 melanoma -91.9% [100 µM] | SW-620 colon -59.2% [100 µM] | MCF7 breast -60.5% [100 µM] | HCT-116 colon -97.9% [100 µM] | HCC-2998 colon -91.5% [100 µM] | KM12 colon -89.8% [100 µM]

O=C(O)COc1ccc([N+](=O)[O-])cc1Cl
inactive: T-47D breast 86.1% | BT-549 breast 107% | MDA-MB-435 melanoma 107% | SW-620 colon 108% | MCF7 breast 102% | HCT-116 colon 105% | HCC-2998 colon 113% | KM12 colon 103%

CCCOC(=O)c1c(C)n(C)c2scc[n+]12
inactive: T-47D breast 92.8% | BT-549 breast 80.5% | MDA-MB-435 melanoma 90.9% | SW-620 colon 77.8% | MCF7 breast 96.7% | HCT-116 colon 70.3% | HCC-2998 colon 184% | KM12 colon 74%

CC[C@@H](C)/C=C(C)/C=C/C(=O)c1c(O)c(-c2ccc(OC(=O)[C@@]34CC[C@@](C)(C(=O)O3)C4(C)C)cc2)cn(O)c1=O
active: BT-549 breast -0.686% | HCC-2998 colon -10.3%
inactive: T-47D breast 34.7% | MDA-MB-435 melanoma 22.2% | SW-620 colon 37.3% | MCF7 breast 15.6% | HCT-116 colon 17.1% | KM12 colon 18.4%

CSCc1ncc(-c2ccc(C(F)(F)F)cc2)c(NC2CCCCCC2)n1
inactive: T-47D breast 53.5% [25 µM] | BT-549 breast 82.1% [25 µM] | MDA-MB-435 melanoma 78.7% [25 µM] | SW-620 colon 53.1% [25 µM] | MCF7 breast 68% [25 µM] | HCT-116 colon 38.1% [25 µM] | HCC-2998 colon 89.9% [25 µM] | KM12 colon 52.1% [25 µM]

CCCC(CCC)Oc1ccc(CCCC2=C(O)c3ccccc3C(=O)C2=O)cc1
inactive: T-47D breast 65.4% | BT-549 breast 35.5% | MDA-MB-435 melanoma 37.4% | SW-620 colon 28.1% | MCF7 breast 29% | HCT-116 colon 16.7% | HCC-2998 colon 13.4% | KM12 colon 23.7%

C=CCNC(=S)NNc1ccc([N+](=O)[O-])cn1
inactive: T-47D breast 113% | BT-549 breast 100% | MDA-MB-435 melanoma 95.7% | SW-620 colon 92% | MCF7 breast 88.4% | HCT-116 colon 97.6% | HCC-2998 colon 96.3% | KM12 colon 99.4%

COc1cc(NC(=O)CSc2nc3ccc(Cl)cc3c(=O)n2-c2ccc(F)cc2)cc(OC)c1OC
inactive: T-47D breast 72.6% | BT-549 breast 95.9% | MDA-MB-435 melanoma 90.8% | SW-620 colon 95.4% | MCF7 breast 87.5% | HCT-116 colon 79.4% | HCC-2998 colon 105% | KM12 colon 85.2%

Cc1c(CN(C)C)cc(C(C)C)cc1C(C)C
inactive: T-47D breast 131% | BT-549 breast 118% | MDA-MB-435 melanoma 111% | SW-620 colon 104% | MCF7 breast 96.7% | HCT-116 colon 104% | HCC-2998 colon 104% | KM12 colon 114%

COc1ccc(C(O)(c2ccccc2)C(C(=O)O)c2ccccc2)cc1 (configuration not stated)
inactive: T-47D breast 86% | BT-549 breast 94.7% | MDA-MB-435 melanoma 117% | SW-620 colon 107% | MCF7 breast 114% | HCT-116 colon 97.2% | HCC-2998 colon 102% | KM12 colon 93.9%

Nc1cc2c(cc1Br)[nH]c(=O)c1ccccc12
active: MDA-MB-435 melanoma -42.6%
inactive: T-47D breast 29.6% | BT-549 breast 65.1% | SW-620 colon 61% | MCF7 breast 15.9% | HCT-116 colon 19.2% | HCC-2998 colon 68% | KM12 colon 26.2%
